According to PubChem BioAssay:
The source made the active and inactive calls.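 The calls were made as follows, unless noted: active = fluorescence slope higher than the sample average by over 3 SD (cut at about -0.22 in these data, passing the limit was not always enough); inactive = the rest.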

Tests used:
[1] = inhibitors of TNFa-induced NFkB p65 translocation, primary screen, imaging, HUVEC, MLSMR starter and 10KST1 sets (AID 438;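 active = inhibition above 20% together with a positive visual image hit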;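 also: compound added about 3h40 before a 20 min TNFalpha stimulation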;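 as to inhibition: signal is the nuclear over cytoplasmic p65 intensity ratio per well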); conditions: HUVEC TNFa-induced p65 nuclear translocation; cell count: measured here: nuclei count (cytotoxicity indicator), at 2.08 µM; inhibition: at 2 µM, stronger effect = higher value, 0% TNFa-plus-vehicle, 100% no-TNFa wells
[2] = inhibitors of mutant huntingtin aggregation, primary screen, imaging, exon1htt(103Q)mCFP cells, high-content imaging (AID 483;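 active = visual image review flags a hit and inhibition of aggregation exceeds 20%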;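 also: compound exposure lasted 3 days before fixation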;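 as to nuclei count: percent of the per-plate median nuclei count of sample wells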); conditions: exon1htt(103Q)mCFP cell line, aggregate imaging, at 2 µM; inhibition of aggregation: stronger effect = higher value; nuclei count: measured here: cell count, toxicity
[3] = inhibitors of E-selectin induction by TNFa, primary screen, imaging, HUVEC, immunofluorescence, MLSMR starter and 10KST1 sets (AID 487;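 active = visually confirmed hit in the image check and inhibition above 20%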;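 as to inhibition: signal is fraction of cell area covered by stained E-selectin grains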;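 as to nuclei count: 100% = median nuclei count of all wells on the same plate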); conditions: HUVEC TNFalpha-induced E-selectin immunofluorescence imaging, at 2 µM; inhibition: stronger effect = higher value; nuclei count: measured here: cell number, toxicity
[4] = target: Voltage-gated potassium channel subunit beta-2 (Rattus norvegicus) (UniProt P62483); assay: KvBeta enzyme negative modulators, primary screen, biochemical, NADPH fluorescence (AID 622); conditions: recombinant KvBeta, 4-cyanobenzaldehyde reduction, at 10 µM, stronger effect = higher value;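 also: slope of raw intensity against log time taken from 70 to 1610 s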
[5] = target: Voltage-gated potassium channel subunit beta-2 (Rattus norvegicus) (UniProt P62483); assay: KvBeta positive modulators, primary screen, biochemical, NADPH fluorescence (AID 623;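 active = NADPH fluorescence slope more negative than the mean of all samples by about 3 SD, 99.7% confidence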;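 also: fluorescence intensity change per second fitted from 20 to 320 s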); conditions: Recombinant KvBeta, NADPH fluorescence decrease slope, 10 min; at 10 µM; stronger effect = lower value
[6] = target: Alpha-2C adrenergic receptor (Homo sapiens) (UniProt P18825); assay: modulators of alpha2C/GIRK thallium flux, primary screen, cell-based, HEK293 alpha2C/GIRK1/2 (AID 624;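 active = fluorescence slope after compound addition differing from the mean of all screened samples at 99.7% confidence, in either direction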;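 also: slope of fluorescence ratio to pre-addition baseline per second over 15 to 24 s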); conditions: thallium flux BTC fluorescence, at 10 µM, actives lie on both sides
[7] = inhibitors of Sendai virus-induced IRF3 signaling, primary screen, TLR/RLR signaling modifier project, cell-based, Sendai virus stimulus, luciferase, 10K MLSCN set (AID 602276;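 active = inhibition at or above 50% at 10 µM; inactive = inhibition below 50%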;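 also: firefly luciferase from ISG56 promoter only with Renilla not read in this screen; 0% = Sendai virus plus DMSO and 100% = medium plus DMSO without virus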); conditions: HEK293 RL24 IRF3 luciferase reporter, at 10 µM, stronger effect = higher value
[8] = inhibitors of poly I:C-induced TLR3 signaling, primary screen, cell-based, poly I:C stimulus, luciferase, 10K MLSCN set (AID 602277;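 active = inhibition of the reporter signal at or above 50%; inactive = inhibition below 50%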); conditions: HEK293-TLR3 RL24 IRF3 luciferase reporter, at 10 µM, stronger effect = higher value

Chain of Alpha-2C adrenergic receptor (Homo sapiens) (P18825 whole entry, looked up): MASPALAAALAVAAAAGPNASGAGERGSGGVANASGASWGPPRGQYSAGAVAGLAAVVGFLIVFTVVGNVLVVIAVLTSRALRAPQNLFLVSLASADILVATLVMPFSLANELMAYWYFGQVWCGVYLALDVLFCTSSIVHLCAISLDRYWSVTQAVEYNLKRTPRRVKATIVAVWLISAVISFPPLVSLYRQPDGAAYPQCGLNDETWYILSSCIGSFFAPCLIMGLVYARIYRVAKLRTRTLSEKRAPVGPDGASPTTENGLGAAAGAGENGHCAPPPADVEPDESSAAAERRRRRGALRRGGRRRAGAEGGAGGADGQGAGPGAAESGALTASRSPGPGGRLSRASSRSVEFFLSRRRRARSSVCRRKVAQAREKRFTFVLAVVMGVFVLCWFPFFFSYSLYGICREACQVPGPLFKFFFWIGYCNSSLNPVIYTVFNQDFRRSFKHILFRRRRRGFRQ
Chain of Voltage-gated potassium channel subunit beta-2 (Rattus norvegicus) (P62483 whole entry, looked up): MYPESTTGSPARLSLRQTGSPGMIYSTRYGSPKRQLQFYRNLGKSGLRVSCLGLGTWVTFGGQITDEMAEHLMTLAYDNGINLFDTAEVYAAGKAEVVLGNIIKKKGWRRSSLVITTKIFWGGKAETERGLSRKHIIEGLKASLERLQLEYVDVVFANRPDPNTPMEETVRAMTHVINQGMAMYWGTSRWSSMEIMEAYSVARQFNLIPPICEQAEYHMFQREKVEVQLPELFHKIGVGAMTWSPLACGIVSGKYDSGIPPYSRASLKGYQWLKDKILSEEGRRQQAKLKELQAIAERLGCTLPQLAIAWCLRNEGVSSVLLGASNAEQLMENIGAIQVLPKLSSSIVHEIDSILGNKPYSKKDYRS

Row | Compound | cell count [1] | inhibition [1] | inhibition of aggregation [2] | nuclei count [2] [%] | inhibition [3] | nuclei count [3] [%] | fluorescence slope [4] | NADPH fluorescence slope [5] | slope [6] | inhibition [7] | inhibition [8]
1 | COc1ccc(CCN2C(=O)CCC2(C)C(=O)NCc2cccnc2)cc1OC (centres undefined) | 436 | -6% (inactive) | 5.2% (inactive) | 103 | -83.9% (inactive) | 97.9 | -0.602 (inactive) | 2.6e-06 (inactive) | 0.0059 (inactive) | 8.53% (inactive) | 7.83% (inactive)
2 | CC(C)(C)C1=Nn2c(nnc2-c2n[nH]c3c2CCC3)SC1 | 385 | 6% (inactive) | -24.6% (inactive) | 100 | -30.7% (inactive) | 87.6 | -0.521 (inactive) | -1.7e-07 (inactive) | 0.00435 (inactive) | 14.9% (inactive) | 15.7% (inactive)
3 | CCOC(=O)Nc1ccc2c(CN3C(=O)NC4(CCCC4)C3=O)cc(=O)oc2c1 | 744 | 3.5% (inactive) | -24.7% (inactive) | 99.9 | -149% (inactive) | 153 | -0.229 (inactive) | -2.4e-05 (inactive) | 0.00554 (inactive) | 0.299% (inactive) | -13.9% (inactive)
4 | Cc1nc(SCc2ccc(Br)cc2)[nH]c(=O)c1C | 755 | 0.8% (inactive) | -11.8% (inactive) | 76.4 | -44.8% (inactive) | 117 | -0.452 (inactive) | -2.5e-05 (inactive) | 0.00691 (inactive) | 3.06% (inactive) | 29.5% (inactive)
5 | O=c1[nH]c2cc3c(cc2cc1C(c1nnnn1C1CCCCC1)N1CCSCC1)OCCO3 (centres undefined) | 479 | 0% (inactive) | -12.4% (inactive) | 106 | -10% (inactive) | 96.7 | -0.313 (inactive) | -3.2e-05 (inactive) | 0.00532 (inactive) | -11.4% (inactive) | -7.01% (inactive)
6 | Cc1ccc(CNC(=O)C2CC(=O)OC23CCCC3)c(C)c1 (centres undefined) | 410 | 17.5% (inactive) | -25.4% (inactive) | 104 | 8.3% (inactive) | 102 | -0.593 (inactive) | 4.6e-07 (inactive) | 0.00501 (inactive) | 17.7% (inactive) | 20.9% (inactive)
7 | COc1cccc(OCCn2ccnc2)c1 | 305 | -6.6% (inactive) | 9.6% (inactive) | 82.1 | -24.7% (inactive) | 120 | -0.422 (inactive) | 2e-05 (inactive) | 0.00692 (inactive) | -8.26% (inactive) | -3.22% (inactive)
8 | CCOC(=O)C(NC(=O)CC)(Nc1ccc(S(=O)(=O)Nc2onc(C)c2C)cc1)C(F)(F)F (centres undefined) | 320 | 3.4% (inactive) | 0.6% (inactive) | 95 | -27.3% (inactive) | 104 | -0.61 (inactive) | -1.1e-05 (inactive) | 0.00634 (inactive) | 11.3% (inactive) | 14.1% (inactive)
9 | Cc1cc2ncn(S(=O)(=O)c3ccc(S(=O)(=O)N4CCOCC4)cc3)c2cc1C | 311 | -3.3% (inactive) | 0.7% (inactive) | 93.4 | -98.8% (inactive) | 113 | -0.518 (inactive) | 1.7e-05 (inactive) | 0.00432 (inactive) | -0.351% (inactive) | 3.91% (inactive)
10 | CC(=O)NC1CC2CCCC(C1)N2CC(=O)Nc1ccccc1 (centres undefined) | 302 | 9.6% (inactive) | 3.9% (inactive) | 89.5 | 26.1% (inactive) | 93.9 | -0.565 (inactive) | -2.4e-05 (inactive) | 0.00646 (inactive) | -13.6% (inactive) | -5.22% (inactive)
11 | CN(C)S(=O)(=O)c1ccc(C(=O)N2CCCC2c2nc3ccccc3s2)cc1 (centres undefined) | 475 | -9.4% (inactive) | 4% (inactive) | 97.5 | -82.5% (inactive) | 102 | -0.524 (inactive) | 1.6e-05 (inactive) | 0.0053 (inactive) | -17.9% (inactive) | -7.19% (inactive)
12 | Cn1cccc1Cc1nnc(SCC(=O)Nc2ccccc2F)n1CCc1ccccc1 | 614 | -7.4% (inactive) | 7.5% (inactive) | 92.6 | -52.6% (inactive) | 103 | -0.619 (inactive) | 1.5e-05 (inactive) | 0.00629 (inactive) | 3.46% (inactive) | 10.1% (inactive)
13 | Nc1nc2n(n1)C(c1cccc(Cl)c1)CC(c1ccc(F)cc1)N2 (centres undefined) | 678 | -12.4% (inactive) | -13.4% (inactive) | 100 | -13.6% (inactive) | 106 | -0.42 (inactive) | -3.8e-05 (inactive) | 0.00636 (inactive) | 11.8% (inactive) | 25.8% (inactive)
14 | Cc1c(N=C2SCC(=O)N2c2c(C)n(C)n(-c3ccccc3)c2=O)c(=O)n(-c2ccccc2)n1C | 592 | 4.1% (inactive) | -7.8% (inactive) | 113 | -66.8% (inactive) | 116 | -0.482 (inactive) | -3e-05 (inactive) | 0.00551 (inactive) | 2.44% (inactive) | 13.3% (inactive)
15 | O=C(Nc1ccc(O)cc1)C1CCCN1S(=O)(=O)c1ccc(F)cc1 (centres undefined) | 598 | -2.1% (inactive) | -9.8% (inactive) | 90 | -33.3% (inactive) | 119 | -0.497 (inactive) | -2.5e-05 (inactive) | 0.00664 (inactive) | 8.7% (inactive) | 9.85% (inactive)
16 | Cc1cc(NC(=O)CCCC(=O)Nc2ccc(F)cc2)no1 | 423 | -10.5% (inactive) | 13.2% (inactive) | 72.2 | -43% (inactive) | 107 | -0.477 (inactive) | 9.1e-07 (inactive) | 0.0057 (inactive) | 5.46% (inactive) | 34.4% (inactive)
17 | COc1ccc2c(c1)CCc1cc(C(=O)N3CCN(c4ccc(N5CCOCC5)nn4)CC3)sc1-2 | 583 | 5.5% (inactive) | -28.1% (inactive) | 127 | -61.7% (inactive) | 114 | -0.499 (inactive) | -1.1e-05 (inactive) | 0.00712 (inactive) | 2.81% (inactive) | -42.5% (inactive)
18 | Cc1ccc(S(=O)(=O)NCCNC(=O)C2CCCNC2=O)cc1 (centres undefined) | 440 | -0.4% (inactive) | -9.8% (inactive) | 97.5 | -14.7% (inactive) | 121 | -0.584 (inactive) | -7e-05 (inactive) | 0.00341 (inactive) | 16.4% (inactive) | 12.2% (inactive)
19 | Cc1ccc2c(c1)NC(=O)C(CC(=O)NCCCN1CCN(c3cc(Cl)ccc3C)CC1)O2 (centres undefined) | 640 | 4.1% (inactive) | -19% (inactive) | 82.6 | 8.8% (inactive) | 123 | -0.55 (inactive) | 3.4e-05 (inactive) | 0.00483 (inactive) | -15.5% (inactive) | -8.91% (inactive)
